# What was measured:
# Format in all cases: functional
# Plasmodium falciparum [1] = experiment: GSK_TCMDC: Inhibition of Plasmodium falciparum 3D7 in whole red blood cells, using parasite LDH activity as an index of growth. Test compounds present at 2uM
# Plasmodium falciparum [2] = experiment: GSK_TCMDC: Inhibition of Plasmodium falciparum Dd2 in whole red blood cells, using parasite LDH activity as an index of growth. Test compounds present at 2uM
# HepG2 = experiment: GSK_TCMDC: Percent inhibition of human HepG2 cell line. Test compounds present at 10uM.
SMILES,Inhibition (Plasmodium falciparum [1]),Inhibition (Plasmodium falciparum [2]),Inhibition (HepG2)
CC(C)NCc1cc(Nc2ccnc3cc(Cl)ccc23)ccc1O.Cl,100%,100%,27%
CCc1ccc(S(=O)(=O)Nc2ccc(CCN(C)C3CCN(C)CC3)cc2)cc1,86%,9%,25%
Clc1cc(Cl)c2c(c1)C(NCCCNc1nc3ccccc3[nH]1)CCO2 (configuration not stated),100%,31%,28%
Cl.Cn1nc(C(F)(F)F)cc1-c1ccc(C(=O)Nc2ccc3c(c2)CNCC3(C)C)s1,88%,36%,10%
CNc1ccc(CNCc2ccc(-c3ccc(-c4nc5cc(C(F)(F)F)ccc5[nH]4)cc3)cc2)cc1.O=C(O)C(F)(F)F,100%,98%,53%
CC(C)(CNCc1ccc(Cl)cc1)c1nc(-c2ccc(Cl)c(O)c2)c(-c2ccncc2)[nH]1.Cl,100%,98%,86%
O=C(Nc1cccc(CN2CCCN(CC3CC3)CC2)c1)c1ccc(Cl)c(Cl)c1.O=C(O)C(F)(F)F,92%,5%,13%
Cc1cc(C(=O)Nc2nc(-c3ccccn3)nc3ccsc23)no1,98%,90%,44%
Clc1ccc(Sc2cncnc2N2CCOCC2)cc1,95%,0%,66%
CC(Sc1nc(-c2ccccc2)c(-c2ccccc2)o1)C(=O)NC1CC1 (configuration not stated),94%,91%,13%
Cn1c(=O)c(-c2c(Cl)cccc2Cl)cc2cnc(Nc3ccc(N4CCOCC4)cc3)nc21,98%,97%,64%
O=C(O)C(F)(F)F.c1cncc(CCNCc2ccc(-c3ccc(-c4nc5ccccc5[nH]4)s3)cc2)c1,100%,99%,35%
N#Cc1cccc(C(=O)Nc2cccc(-c3ccc(C(=O)Nc4cccnc4)cc3)c2)c1,89%,10%,39%
Cc1ccc(CCC(C)NCC(O)c2cccc(C(F)(F)F)c2)cc1 (configuration not stated),99%,98%,0%
CC(C)N1CCN(C(=O)c2ccc(CNCCCN3CCN(c4ccccc4C(F)(F)F)CC3)s2)CC1.Cl,98%,42%,32%
FC(F)(F)c1cccc2c(NN=Cc3ccccc3)ccnc12,100%,90%,10%
COc1cccc(-c2ccc(C(=O)NCC3CCCN(Cc4cccc(C(F)(F)F)c4)C3)s2)c1.O=C(O)C(F)(F)F (configuration not stated),85%,18%,10%
Cc1[nH]c2ccccc2c1C(=O)CSc1nn(-c2ccccc2)c(=S)s1,100%,99%,0%
Cc1cccc2nc(-c3ccc(-c4ccc(NC(=O)Nc5ccsc5)cc4)cc3)[nH]c12,100%,70%,49%
CC(C)CC(NC(=O)c1ccc(F)cc1)C(=O)N[C@H](/C=N/N1CCNC1=O)CC(C)C (some centres not stated),89%,84%,0%
c1ccc(Oc2ccc(Nc3ccnc4cc(-c5ccc(CN6CCOCC6)o5)ccc34)cc2)nc1,92%,73%,5%
CC(C)c1ccc2[nH]c(C(=O)NC3CCC(N4CCCc5ccc(C#N)cc5C4)CC3)cc2c1 (configuration not stated),91%,27%,48%
CCCCNS(=O)(=O)c1ccc(NC(=O)c2cc([N+](=O)[O-])ccc2Cl)cc1,92%,47%,12%
N#Cc1ccc(-c2ccc(C(=O)NCCCCN3CCC(c4cn(CCCO)c5ccccc45)CC3)cc2)cc1,98%,56%,31%
COc1ccc2nc(C)cc(Nc3ccc(Oc4ccc(Br)c5ccccc45)c(Cl)c3)c2c1,100%,100%,100%
COc1cc(Nc2nccc(N3CCC(NC(=O)Nc4cc(C)ccc4C)C3)n2)cc(OC)c1OC (configuration not stated),91%,52%,13%
COc1cc(CNCCCNc2cc(=O)c3ccccc3[nH]2)c2c(c1)C(C)CN2C(=O)OC(C)(C)C (configuration not stated),96%,87%,0%
CC(NCCc1cccc(Cl)c1)C(O)c1ccc(OCCCCCCOc2ccc(C(O)C(C)NCCc3cccc(Cl)c3)cc2)cc1 (configuration not stated),100%,100%,96%
COc1ccc(Nc2ncc3c(-c4cccc(NC(=O)Cc5cccc(O)c5)c4)c[nH]c3n2)cc1OC,100%,96%,44%

# From ChEMBL document CHEMBL1157539, “Thousands of chemical starting points for antimalarial lead identification” (Nature, 2010)
